Screening results deposited in PubChem by National Center for Advancing Translational Sciences (NCATS).
Nrf2 inh = Nrf2 qHTS screen for inhibitors. A549 ARE-Fluc reporter, luciferase luminescence, 18-24 h. Potency, µM (doses to about 46 µM), actives largely listed as inhibitors. hit rate 2.1% among 360,000. AID 504444, 2011; also: nearly all actives have a fitted effect of over 60% in size
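Reporter: ARE-Fluc in A549. Exposure: 18-24 h, 37 °C, 5% CO2, 5% FBS OPTI-MEM. Readouts: fluorescent cytotoxicity (CellTiter-Fluor), then luminescent Nrf2 signal after BugLite.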
GALK inhibitor = qHTS Assay for Inhibitors of Human Galactokinase (GALK); P51570; Potency, µM (series often up to 57.5 µM), hits mostly inhibitors; AID 1868, 2009; Purified GALK, Kinase-Glo residual ATP luminescence; hit rate 0.007% among 270,000
Target sequence (P51570 whole entry, looked up): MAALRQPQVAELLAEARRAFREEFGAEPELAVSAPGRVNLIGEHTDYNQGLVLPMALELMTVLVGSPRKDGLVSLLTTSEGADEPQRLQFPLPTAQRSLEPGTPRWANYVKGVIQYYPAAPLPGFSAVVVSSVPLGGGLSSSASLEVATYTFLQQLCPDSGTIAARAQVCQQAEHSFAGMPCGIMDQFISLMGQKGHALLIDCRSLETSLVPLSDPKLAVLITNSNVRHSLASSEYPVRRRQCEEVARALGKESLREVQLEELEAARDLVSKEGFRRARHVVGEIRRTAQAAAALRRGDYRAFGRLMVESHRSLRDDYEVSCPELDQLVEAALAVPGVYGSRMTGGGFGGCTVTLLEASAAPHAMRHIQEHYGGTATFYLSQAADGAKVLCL
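5 nM enzyme, 35 uM ATP, 100 uM galactose, 20 mM HEPES pH8.0, 5 mM MgCl2; 1 h RT; residual ATP by Kinase-Glo Plus luminescence, qHTS format.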
PI4K2A inh = qHTS for small molecular inhibitors of PI4K2A | purified PI4K2A, ADP-Glo luminescence, 1 h; active compounds read low | activity change, negative = inhibition, % at 76.9 µM | Phosphatidylinositol 4-kinase type 2-alpha (Homo sapiens), Q9BTU6 | AID 1346378, 2018 | hit rate 0.13% among 420,000; in the data active = activity change below about -50%; inconclusive = mostly about -30% to -49%
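ADP-Glo luminescence measured ADP generated by PI4K2A enzyme (4 ug/mL before mixing) with 1.2 mM PI substrate (pre-mix) and 300 microM ATP (pre-mix). Tris pH7.5 buffer with MgCl2, Triton X-100; 1 h reaction at ambient temperature.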
miR-21 act = qHTS Assay for Modulators of miRNAs and/orActivators of miR-21 | HeLa miR-21 FLuc reporter, luciferase, 48 h | Potency, µM (doses to about 38.3 µM), usual class: activators | 340,000 tested, under 10 active | AID 2288, 2010;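 also: miR-21 action dims this reporter so a rising signal means less miR-21 action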
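HeLa cells endogenously expressing miR-21, stably carrying CMV-driven firefly luciferase with a downstream miR-21 binding site, 2000 cells/well. Titrations up to approximately 40 uM, 48 hours; luciferase luminescence read.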
A549 tox = Nrf2 qHTS screen for inhibitors: counterscreen for cytotoxicity; A549 ARE-Fluc cells, CellTiter-Fluor viability, 18-24 h; Potency, µM (doses to about 46 µM), usual class: inhibitors; hit rate 0.16% among 390,000; AID 504648, 2011
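A549 ARE_Fluc cells in 5% FBS OPTI-MEM were exposed to compounds in concentration-response for 18-24 h at 37 deg C. Viability was read by CellTiter-Fluor fluorescence (Ex 405/Em 525) after 30 min, before the luciferase read.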
Nrf2 ARE act = qHTS of Nrf2 Activators | AREc32 ARE-luciferase reporter (MCF7-derived line), luminescence, 24 h | Potency, µM (top dose mostly 46.1 µM), usual class: activators | hit rate 0.31% among 410,000; also: nearly all actives have a fitted effect of over 65% in size
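Nrf2 activation is followed as ARE-luciferase induction in the AREc32 line after one day of compound treatment; luminescence is read with Steady-Glo.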
Hits are given with their value; – = inactive; ? = inconclusive; · = no result given; ! = not confirmed by another sample; [ ] = remark or other dose. Sampled rows, rich in hits. Any-hit rate of the full collection: about 2.2%. Unless noted, calls follow the shape of the dose curve; as a rule, active = well fitted curve in the direction sought with a large enough effect; inconclusive = small, poorly fitted or top-dose-only effect, or another doubt; inactive = no such curve, though single readings can be large; an effect the other way counts as inactive or inconclusive.

SMILES | Nrf2 inh | GALK inhibitor | PI4K2A inh | miR-21 act | A549 tox | Nrf2 ARE act
Cc1cccc(NC(=O)CCc2nc3sc4c(c3c(=O)[nH]2)CCCC4)c1 | – | · | – | · | – | –
N=c1scc(-c2ccccc2)n1/N=C/c1ccco1 | – | – | – | – | – | 11µM
Cc1ccc(F)cc1CNC(=O)c1cc(COc2ccc3ncccc3c2)on1 | ? | – | – | – | – | –
CCOC(=O)[C@@](C)(N)Cc1ccc(O)c(O)c1 | · | · | – | · | · | ·
CC(C)(C)OC(=O)NCCCCCNC(=O)c1nc[nH]c1C(=O)N1CCN(C(=O)OC(C)(C)C)CC1 | – | · | – | · | – | –
CCC(CO)[n+]1c(C)cc(/C=C2\Sc3ccccc3N2Cc2ccccc2)cc1C (stereo not drawn) | 15µM | – | – | ? | ? | –
Cc1cccc(Cn2cc(CN3CC(N(C)CCCOC(=O)c4cc(C)cc(C)c4)CS3(=O)=O)nn2)c1 (stereo not drawn) | · | · | – | · | · | ·
NS(=O)(=O)c1ccc2c(c1)C(=NO)c1cc(S(N)(=O)=O)ccc1-2 | – | – | – | – | – | –
Cc1sc(NC(=O)c2ccccc2F)c(CN2CCCCC2C)c1C (stereo not drawn) | ? | – | – | – | – | 13µM
COc1ccc(C2Nc3ccccc3C(=O)N2CCc2ccc(Cl)cc2Cl)cc1COc1ccc(NC(C)=O)cc1 (stereo not drawn) | – | · | · | · | – | ·
CCN(CC)C(=O)C1CCCN(C(=O)c2cc(COc3ccc4ncccc4c3)on2)C1 (stereo not drawn) | ? | – | – | – | – | –
CCN(c1ccccc1)S(=O)(=O)c1ccc(C(=O)Nc2nnc(COC)o2)cc1 | 23µM | – | – | – | – | –
Cn1c(=O)c2c(-c3ccc(Cl)cc3)n(Cc3ccccc3)cc2n(C)c1=O | ? | · | – | – | – | –
CCOC(=O)c1cccc(NC(=O)c2cc3cc4cc(OC)ccc4nc3s2)c1 | 23µM | · | – | – | ? | –
CCN1CCN(Cc2ccc(NC(=O)c3ccc(C)c(NC(=O)c4ccno4)c3)cc2C(F)(F)F)CC1 | – | – | – | – | – | –
O=C(c1ccc2c(c1)N(Cc1c(F)cccc1Cl)C(=O)c1ccccc1S2)N1CCCC1 | 10µM | · | – | – | ? | –
O=C1/C(=C\c2ccco2)NC(=S)N1c1ccccc1 | ? | – | – | – | – | 8.9µM
C=CC[n+]1c(-c2ccc(Cl)cc2Cl)csc1Nc1ccc(NC(C)=O)cc1 | 12µM | – | – | ? | – | –
CC[n+]1ccc(/C=C2\Sc3ccccc3N2CCCS(=O)(=O)[O-])c2ccccc21 | – | – | – | – | – | –
COc1cc(CNc2ccc(CNc3ncn[nH]3)cc2)ccc1OCC(=O)NC(C)(C)C | 16µM | – | – | – | – | –
CC1C(=O)N2CCCc3cc(S(=O)(=O)NCCc4ccccc4)cc1c32 (stereo not drawn) | 16.4µM | – | – | – | – | –
COc1cccc(CN(C)C(=O)CNC(=O)c2sc3ccccc3c2Cl)c1OC | 25.9µM | · | – | · | – | –
CCC(=O)NC(c1ccc(OC)cc1)c1cc(Cl)c2cccnc2c1O (stereo not drawn) | 26µM | – | – | – | – | –
Nc1cc(S(=O)(=O)Nc2ccccc2Cl)ccc1N1CCOCC1 | ? | – | – | – | – | –
CC(=O)c1c(C)[nH]c(C(=O)Nc2cccc(C(F)(F)F)c2)c1C | 21µM | – | – | – | ? | –
SMILES | Nrf2 inh | GALK inhibitor | PI4K2A inh | miR-21 act | A549 tox | Nrf2 ARE act
CCC[C@H]1[C@@H](OC(=O)NCc2ccc(C)o2)CC[C@@]23CCCN2C(=O)CCC[C@@H]13 | · | · | – | · | · | ·
Cc1ccc(NC(=O)c2ccc(C)cc2)cc1 | ? | · | – | · | – | –
CCOC(=O)c1c(C)[nH]c(C(=O)Nc2ccc(NC(C)=O)cc2)c1C | 8.2µM | – | – | – | – | –
CCN(CCCNC(=O)c1cc2cc3cc(OC)ccc3nc2s1)c1cccc(C)c1 | 26µM | · | – | – | – | –
CCC(=O)NC(c1ccco1)c1cc(Cl)c2cccnc2c1O (stereo not drawn) | 9.2µM! | – | – | ? | ? | –
O=C(CCCl)NC1CCCCN(Cc2ccc(OC(F)(F)F)cc2)C1=O (stereo not drawn) | · | · | – | · | · | ·
O=C(N/N=C\c1ccc(CNS(=O)(=O)c2ccccc2)o1)C(=O)Nc1ccc(F)cc1 | – | – | – | – | – | –[9.22 µM]
CCCN(CCC)S(=O)(=O)c1ccc2c(c1)CCCN2C(C)=O | – | – | – | – | – | –
Cc1ccc(/C=C/c2ccc(N(C)C)cc2)[n+](C)c1 | 4.1µM | – | – | ? | 10µM | –
Cc1nc2n(c(=O)c1CCN1CCC(C(=O)c3ccc(F)cc3)CC1)CCS2 | · | · | – | · | · | ·
CCCCn1c(NC(=O)CC)c(C#N)c2nc3ccccc3nc21 | – | – | – | – | – | –
COc1cc2c(cc1OC)C(c1ccc(-c3ccc(Cl)c(Cl)c3)o1)=NCC2 | 9.2µM | – | – | ? | · | –
CCN1/C(=C/C(C)=C/c2sc3ccccc3[n+]2CC)Sc2ccccc21 | 8.2µM | – | -51.0! | ? | 20.6µM | –
Cn1nnc2c(N3CCN(Cc4ccccc4)CC3)ncnc21 | ? | · | · | · | – | ·
CCOC(=O)C(C)N1C(=O)S/C(=C/c2ccc3c(c2)n(C)c(=O)n3C)C1=O (stereo not drawn) | 21µM | – | – | – | – | ?
CCC1CN(C(=O)N2CCC(C(=O)NCCc3cc(OC)ccc3OC)CC2)c2ccccc2O1 (stereo not drawn) | 23µM | · | – | – | – | –
CC(C)(C)OC(=O)CNC(=O)c1[nH]cnc1C(=O)NCCCCCN | – | · | – | · | – | –
CCCC(=O)NC(=S)Nc1ccc(S(=O)(=O)Nc2ccc(OCC)cc2)cc1 | 7.31µM | – | – | – | 18.4µM | –
CC(C)[C@H](N)C(=O)N[C@@H](Cc1ccccc1)C(=O)N1CCC2CCN(S(=O)(=O)c3ccccc3)CC21 (stereo partly drawn) | · | · | – | · | · | ·
CCOC(=O)[C@H]1[C@H]2COc3ccc(Cl)cc3[C@@H]2N2C(=O)c3ccc(F)cc3NC(=O)[C@@]12C | 23µM | · | – | · | – | –
Cc1ccc(-n2cc(CNCCCn3ccnc3C)c(-c3ccc(F)cc3)n2)cc1 | – | – | – | – | 25.9µM | –
CN(C)S(=O)(=O)c1cccc(NC(=O)CCc2nc3sc4c(c3c(=O)[nH]2)CCCC4)c1 | 16µM | · | – | · | – | –
Cn1c(=O)c2c(nc(NCc3ccccc3)n2C)n(C)c1=O | – | – | – | – | – | –
CCCCc1oc2ccc(NS(C)(=O)=O)cc2c1C(=O)c1ccc(OCCCN(CCCC)CCCC)cc1 | · | · | – | · | · | ·
C[n+]1ccccc1/C=C1\Sc2ccccc2N1CCO | 16µM | – | – | – | – | –
COc1ccc(CCNC(=O)Cn2ncc3c2-c2cc(C)ccc2OC3)cc1 | · | · | – | · | · | ·
CC(=O)N(Cc1ccc(F)cc1)C1=C(NCc2ccccc2)C(=O)c2ccccc2C1=O | 6.3µM | – | – | ? | 10µM | –
Cc1c(Cl)sn(-c2ccc(Cl)cc2)c1=O | 25.9µM | – | – | ? | ? | –
